From PubChem BioAssay (EPA / NIEHS)
Inconclusive results are not listed. The source made the active and inactive calls. Rule for the calls, unless noted: active = hit-call score of the fitted dose curve at least 0.9, where 1 is the maximum; inconclusive = response in the unintended direction; inactive = score below 0.9. Where a SMILES comes first, the peptide text is derived from it. [ ]: non-standard residue; d: D form. pGlu = O=C1CC[C@@H](C(=O)O)N1; Thz = O=C(O)[C@@H]1CSCN1

Tests used:
[1] = TOX21_p53_BLA_p2_viability: Viability Assessment in the Tox21 HCT-116 p53 Agonism Beta-lactamase Assay, Phase 2 (AID 2283591);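 note: compound exposure lasted 16 h at 37 °C; actives lower the ATP signal meaning cytotoxicity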
Summary of the method: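 Cytotoxicity readout: CellTiter-Glo ATP luminescence, 30 min at room temperature, after the beta-lactamase read. Cells were HCT116 exposed 16 h at 37C to compounds pin-transferred at 217-fold dilution from DMSO stocks.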

[2] = target: Cellular tumor antigen p53 (Homo sapiens) (UniProt P04637); assay: TOX21_p53_BLA_p2_ratio: Tox21 HCT-116 p53 Agonism Beta-lactamase Assay, Ratio, Phase 2 (AID 2283592)
Chain of Cellular tumor antigen p53 (Homo sapiens) (P04637 whole entry, looked up): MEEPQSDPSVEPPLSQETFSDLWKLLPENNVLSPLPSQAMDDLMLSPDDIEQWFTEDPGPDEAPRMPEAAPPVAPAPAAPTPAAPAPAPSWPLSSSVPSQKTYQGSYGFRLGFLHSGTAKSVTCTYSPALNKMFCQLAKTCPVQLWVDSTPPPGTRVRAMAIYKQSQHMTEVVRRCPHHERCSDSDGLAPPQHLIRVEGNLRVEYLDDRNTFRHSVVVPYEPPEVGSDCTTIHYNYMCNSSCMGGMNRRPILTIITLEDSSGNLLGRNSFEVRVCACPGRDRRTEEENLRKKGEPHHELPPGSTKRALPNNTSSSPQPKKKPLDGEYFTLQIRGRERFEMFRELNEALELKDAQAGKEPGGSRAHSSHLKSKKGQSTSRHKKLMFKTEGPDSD
Summary of the method: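 HCT116 p53-bla; 4000 cells/well; 5 h pre-incubation; cpd in DMSO, 217-fold dilution; 16 h 37C/5% CO2; CCF4-AM 2 h RT; Ex 405, Em 460/530 ratio; DMSO = baseline; positive fitting direction.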

[3] = target: Cellular tumor antigen p53 (Homo sapiens) (UniProt P04637); assay: TOX21_p53_BLA_p3_ratio: Tox21 HCT-116 p53 Agonism Beta-lactamase Assay, Ratio, Phase 3 (AID 2283596)
Summary of the method: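 HCT116 p53-bla cells (4000/well) given compound in DMSO (217-fold dilution) after 5 h, incubated 16 h at 37C. CCF4-AM substrate 2 h at room temperature; 460/530 nm emission ratio, gain fitted against DMSO.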

[4] = TOX21_p53_BLA_p4_viability: Viability Assessment in the Tox21 HCT-116 p53 Agonism Beta-lactamase Assay, Phase 4 (AID 2283597);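 note: hits lower the luminescence signal meaning cytotoxicity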
Summary of the method: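 Cells plated, 5 h pre-incubation; DMSO compounds pinned (217-fold dilution); 16 h, 37C/5% CO2; CCF4-AM 2 h RT; CellTiter-Glo 30 min RT; luminescence read.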

[5] = target: Cellular tumor antigen p53 (Homo sapiens) (UniProt P04637); assay: TOX21_p53_BLA_p4_ratio: Tox21 HCT-116 p53 Agonism Beta-lactamase Assay, Ratio, Phase 4 (AID 2283601)
Summary of the method: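 Signal is the blue/green (460nm/530nm) ratio of cleaved versus uncleaved CCF4-AM substrate, read after 2 h substrate loading. Cells were HCT116 carrying the p53-responsive beta-lactamase reporter, dosed 16 h at 37C, 5% CO2; CellTiter-Glo measured in parallel.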

[6] = TOX21_p53_BLA_p5_viability: Viability Assessment in the Tox21 HCT-116 p53 Agonism Beta-lactamase Assay, Phase 5 (AID 2283600)
Summary of the method: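 4000 cells/well; 5 h pre-incubation; DMSO compounds pin-transferred, 217-fold dilution; 16 h, 37C/5% CO2; CCF4-AM 2 h RT; CellTiter-Glo 30 min RT; luminescence.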

[7] = target: Thyroid hormone receptor alpha (Rattus norvegicus) + Thyroid hormone receptor beta (Rattus norvegicus) (UniProt P18113+P63059); assay: TOX21_TR_LUC_GH3_Agonist_Followup: Tox21 GH3 Thyroid Hormone Receptor Agonism Luciferase Follow-Up Assay (AID 2283939)
Chain of Thyroid hormone receptor alpha (Rattus norvegicus) + Thyroid hormone receptor beta (Rattus norvegicus) (P63059 whole entry, looked up): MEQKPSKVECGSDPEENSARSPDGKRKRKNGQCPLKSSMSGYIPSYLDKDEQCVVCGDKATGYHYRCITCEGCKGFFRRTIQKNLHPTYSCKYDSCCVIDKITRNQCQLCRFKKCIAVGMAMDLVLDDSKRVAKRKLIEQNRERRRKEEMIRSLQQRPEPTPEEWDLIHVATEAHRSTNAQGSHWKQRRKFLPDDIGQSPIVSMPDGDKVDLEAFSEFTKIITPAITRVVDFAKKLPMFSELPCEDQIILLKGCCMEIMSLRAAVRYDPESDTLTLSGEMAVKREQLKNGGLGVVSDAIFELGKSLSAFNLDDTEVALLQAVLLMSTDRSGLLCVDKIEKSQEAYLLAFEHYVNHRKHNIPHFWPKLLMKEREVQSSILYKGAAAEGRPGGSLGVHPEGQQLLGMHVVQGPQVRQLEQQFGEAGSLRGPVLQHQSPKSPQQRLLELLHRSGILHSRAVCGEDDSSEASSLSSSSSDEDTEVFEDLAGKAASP
Chain of Thyroid hormone receptor alpha (Rattus norvegicus) + Thyroid hormone receptor beta (Rattus norvegicus) (P18113 whole entry, looked up): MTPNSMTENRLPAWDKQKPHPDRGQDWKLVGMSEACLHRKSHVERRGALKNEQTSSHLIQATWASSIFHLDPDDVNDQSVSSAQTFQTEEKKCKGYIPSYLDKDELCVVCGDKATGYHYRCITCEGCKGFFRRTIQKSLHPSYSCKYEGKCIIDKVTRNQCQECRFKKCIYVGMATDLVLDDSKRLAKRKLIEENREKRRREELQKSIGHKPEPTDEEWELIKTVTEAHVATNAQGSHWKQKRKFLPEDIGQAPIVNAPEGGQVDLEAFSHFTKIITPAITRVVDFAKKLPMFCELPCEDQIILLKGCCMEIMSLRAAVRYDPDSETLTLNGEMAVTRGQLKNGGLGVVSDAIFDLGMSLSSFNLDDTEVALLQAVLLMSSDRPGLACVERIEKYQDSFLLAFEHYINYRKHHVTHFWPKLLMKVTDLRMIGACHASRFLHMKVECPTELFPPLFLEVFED
Summary of the method: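 Rat GH3 cells (1,500/well) in serum-free assay medium, treated with 15-point series, 92 uM to 5 nM final, for 24 h at 37C. Luciferase via ONE-Glo luminescence; gain of signal fitted against DMSO, T3 positive control.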

THRA (gene 7067) = THRA (gene 7067) (UniProt P10827); assay: TOX21_TRA_COA_Agonist_Followup_ratio: Tox21 Thyroid Hormone Receptor alpha Agonism through Coactivator Recruitment Follow-Up Assay, Ratio (AID 2283948; active = hit-call score of the fitted dose curve at least 0.9, where 1 is the maximum; inactive = score below 0.9)
Chain of THRA (gene 7067) (P10827 whole entry, looked up, the tested form may be a part): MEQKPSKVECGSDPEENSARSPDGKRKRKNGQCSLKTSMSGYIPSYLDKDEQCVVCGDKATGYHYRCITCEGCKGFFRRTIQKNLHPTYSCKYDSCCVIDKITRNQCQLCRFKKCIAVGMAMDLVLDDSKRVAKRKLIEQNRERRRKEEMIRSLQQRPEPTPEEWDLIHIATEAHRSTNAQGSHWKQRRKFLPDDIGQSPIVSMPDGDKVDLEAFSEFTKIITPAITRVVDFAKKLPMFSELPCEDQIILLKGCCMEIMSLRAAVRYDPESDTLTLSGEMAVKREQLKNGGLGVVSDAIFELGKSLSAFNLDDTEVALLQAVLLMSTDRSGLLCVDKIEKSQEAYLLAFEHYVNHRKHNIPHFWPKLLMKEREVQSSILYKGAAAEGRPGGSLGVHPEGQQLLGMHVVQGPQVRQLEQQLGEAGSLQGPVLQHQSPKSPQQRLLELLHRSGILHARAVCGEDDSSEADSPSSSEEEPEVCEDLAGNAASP
Summary of the method: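 Follow-up specificity assay in which TRα ligand-binding domain, expressed as a GST fusion, recruits a fluorescein-labelled SRC-2 peptide. Energy transfer from a terbium anti-GST antibody gives the acceptor/donor ratio, fitted upward relative to DMSO.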

THRB (gene 7068) [8] = target: THRB (gene 7068) (UniProt P10828); assay: TOX21_TRB_BLA_Agonist_Followup_ratio: Tox21 Thyroid Hormone Receptor beta Agonism Beta-lactamase (BLA) Follow-Up Assay, Ratio (AID 2283954)
Chain of THRB (gene 7068) (P10828 whole entry, looked up, the tested form may be a part): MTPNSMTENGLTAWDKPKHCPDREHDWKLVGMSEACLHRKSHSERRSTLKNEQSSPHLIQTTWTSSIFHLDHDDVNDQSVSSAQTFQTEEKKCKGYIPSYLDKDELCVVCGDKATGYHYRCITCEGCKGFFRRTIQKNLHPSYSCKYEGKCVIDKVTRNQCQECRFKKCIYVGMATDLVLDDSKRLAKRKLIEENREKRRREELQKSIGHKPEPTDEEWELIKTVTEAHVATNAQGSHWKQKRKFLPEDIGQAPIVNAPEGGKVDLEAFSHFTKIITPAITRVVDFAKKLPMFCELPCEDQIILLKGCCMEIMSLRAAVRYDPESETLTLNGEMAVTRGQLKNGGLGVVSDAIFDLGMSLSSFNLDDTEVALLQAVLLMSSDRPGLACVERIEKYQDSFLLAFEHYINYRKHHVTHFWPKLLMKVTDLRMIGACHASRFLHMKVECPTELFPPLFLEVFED
Summary of the method: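 Human TRβ LBD–GAL4 DBD fusion in GeneBLAzer UAS-bla HEK293T cells; 11 concentrations in triplicate, 18 h at 37°C/5% CO2, T3 as agonist control. CCF4-AM substrate 2 h at room temperature; 460:530 nm ratio fitted for gain of signal versus DMSO.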

THRB (gene 7068) [9] = target: THRB (gene 7068) (UniProt P10828); assay: TOX21_TRB_COA_Agonist_Followup_ratio: Tox21 Thyroid Hormone Receptor beta Agonism through Coactivator Recruitment Follow-Up Assay, Ratio (AID 2283963; active = hit-call score of the fitted dose curve at least 0.9, where 1 is the maximum; inactive = score below 0.9)
Summary of the method: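 Agonism is measured as coactivator recruitment in a purified-protein TR-FRET format, using GST-TRβ LBD at 5.0 nM, fluorescein-SRC-2 peptide at 200 nM and Tb-labeled anti-GST antibody at 2 nM. Values are 520:495 nm ratios relative to DMSO (0%) and T3 (100%).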

[10] = target: Retinoic acid receptor RXR-alpha (Homo sapiens) (UniProt P19793); assay: TOX21_TR_RXR_BLA_Agonist_Followup_ratio: Tox21 Thyroid Hormone Receptor beta Retinoid X Receptor alpha (RXRa) Agonism Beta-lactamase (BLA) Follow-Up Assay, Ratio (AID 2283968)
Chain of Retinoic acid receptor RXR-alpha (Homo sapiens) (P19793 whole entry, looked up, the tested form may be a part): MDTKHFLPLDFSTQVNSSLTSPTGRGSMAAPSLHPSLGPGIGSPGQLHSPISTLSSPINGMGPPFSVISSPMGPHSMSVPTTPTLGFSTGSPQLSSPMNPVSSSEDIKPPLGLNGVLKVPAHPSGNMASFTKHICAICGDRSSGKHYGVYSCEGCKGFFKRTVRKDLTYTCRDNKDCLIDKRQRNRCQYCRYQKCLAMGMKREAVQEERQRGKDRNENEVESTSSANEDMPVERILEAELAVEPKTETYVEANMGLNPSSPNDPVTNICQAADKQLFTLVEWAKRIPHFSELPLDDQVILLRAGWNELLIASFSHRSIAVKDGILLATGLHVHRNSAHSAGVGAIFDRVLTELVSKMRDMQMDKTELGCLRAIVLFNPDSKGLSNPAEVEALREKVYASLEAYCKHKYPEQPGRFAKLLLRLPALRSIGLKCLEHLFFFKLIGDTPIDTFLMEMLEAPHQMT
Summary of the method: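 RXRa-UAS-bla HEK293T cells (GAL4 beta-lactamase reporter) were treated with compounds at 11 concentrations in triplicate for 16 h at 37C/5% CO2, then loaded with CCF4-AM substrate for 2 h at room temperature; activity is the 460:530 nm ratio versus DMSO baseline.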

[11] = TOX21_TR_RXR_BLA_Agonist_Followup_viability: Viability Assessment in the Tox21 Thyroid Hormone Receptor beta Retinoid X Receptor alpha (RXRa) Agonism Beta-lactamase (BLA) Follow-Up Assay (AID 2283970)
Summary of the method: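 RXRa-UAS-bla HEK293T cells seeded at 2,500/well in phenol red-free DMEM with 2% charcoal-stripped FBS, exposed to compound 16h at 37C/5% CO2 in qHTS. Viability read by CellTiter-Glo ATP luminescence; bidirectional fitting against DMSO baseline, signal loss indicating cytotoxicity.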

[12] = target: Cellular tumor antigen p53 (Homo sapiens) (UniProt P04637); assay: TOX21_p53_BLA_p5_ratio: Tox21 HCT-116 p53 Agonism Beta-lactamase Assay, Ratio, Phase 5 (AID 2283599)
Summary of the method: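 Beta-lactamase reporter ratio (blue 460 nm over green 530 nm, 405 nm excitation) after 2 h CCF4-AM loading, in HCT-116 cells exposed 16 h at 37 C to compounds pinned at 217-fold dilution. Increases relative to DMSO baseline scored.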

[13] = CCTE_Harrill_HTTr_Viability_MCF7: CCTE's 6-hour Cell Viability Assessment for the High-Throughput Transcriptomics (HTTr) Platform, in MCF-7 cells cultured in DMEM + 10% fetal bovine serum, Harrill Lab (AID 2284010; active = hit-call score of the fitted dose curve at least 0.9, where 1 is the maximum; inactive = score below 0.9)
Summary of the method: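 Membrane integrity was scored by high-content imaging of propidium iodide dye exclusion after a 6 h exposure across an eight-point dilution series. Data were fitted bidirectionally relative to DMSO as negative control and baseline.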

[14] = CCTE_Harrill_HTTr_Apoptosis_MCF7: CCTE's 6-hour Apoptosis Assessment for the High-Throughput Transcriptomics (HTTr) Platform, in MCF-7 cells cultured in DMEM + 10% fetal bovine serum, Harrill Lab (AID 2284011; active = hit-call score of the fitted dose curve at least 0.9, where 1 is the maximum; inactive = score below 0.9)
Summary of the method: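 MCF-7 (DMEM + 10% FBS), 384-well; 8-pt dilution series, 6 h chemical exposure; caspase-3/7 activation via CellEvent Caspase 3/7 Green, HCI; bidirectional fit vs DMSO.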

Measured: outcome

O=C(O)c1ccccc1OP(=O)(O)O
inactive: [1] | [2] | [3] | [4] | [5]

COc1ccc(C(=O)c2ccc(OC)cc2O)c(O)c1
inactive: [1] | [2] | [3] | [4] | [5]

CSCC[C@H](NC(=O)[C@H](Cc1ccc(OS(=O)(=O)O)cc1)NC(=O)[C@@H](N)CC(=O)O)C(=O)NCC(=O)N[C@@H](Cc1c[nH]c2ccccc12)C(=O)N[C@@H](CCSC)C(=O)N[C@@H](CC(=O)O)C(=O)N[C@@H](Cc1ccccc1)C(N)=O
inactive: [1] | [2] | [3] | [4] | [6] | [5] | [7] | THRA (gene 7067) | THRB (gene 7068) [8] | THRB (gene 7068) [9] | [10] | [11]

OCc1ccccc1O
inactive: [1] | [2] | [3] | [12] | [6]

CC1CCc2c(N3CCC(O)CC3)c(F)cc3c(=O)c(C(=O)O)cn1c23 (stereo not given)
inactive: [1] | [2] | [3] | [4] | [5]

CCCN(CCC)CCc1cccc2c1CC(=O)N2
inactive: [1] | [2] | [3] | [12] | [6]

CC=CC(=O)CC
inactive: [1] | [2] | [3] | [12] | [6]

CC(C)Cn1cnc2c(N)nc3ccccc3c21
inactive: [1] | [2] | [3] | [12] | [6]

COC(=O)c1ccccc1Cl
inactive: [1] | [2] | [3] | [12] | [6]

CO[C@H]1C[C@H](O[C@H]2[C@H](C)[C@@H](O[C@@H]3O[C@H](C)C[C@H](N(C)C)[C@H]3O)[C@@H](C)C[C@]3(CO3)C(=O)[C@H](C)[C@@H](O)[C@@H](C)[C@@H](C)OC(=O)[C@@H]2C)O[C@@H](C)[C@@H]1O
inactive: [1] | [2] | [3] | [12] | [6]

CC1CC(C)C(=O)C1=O (stereo not given)
inactive: [1] | [2] | [3] | [12]

CCCNC(C)C(=O)Nc1c(C)csc1C(=O)OC (stereo not given)
inactive: [1] | [2] | [3] | [12] | [6]

CCOC(=O)Cc1cccc(-c2cc(CCCCCCc3ccc(O[C@H]4O[C@H](COC(C)=O)[C@@H](OC(C)=O)[C@H](OC(C)=O)[C@@H]4OC(C)=O)c(-c4cccc(CC(=O)OCC)c4)c3)ccc2O[C@H]2O[C@H](COC(C)=O)[C@@H](OC(C)=O)[C@H](OC(C)=O)[C@@H]2OC(C)=O)c1
inactive: [1] | [2] | [3] | [4] | [5]

O=C1CC[C@@H](C(=O)N2CSC[C@H]2C(=O)O)N1 ([pGlu]-[Thz]-OH)
inactive: [1] | [2] | [3] | [12]

CC(CCc1ccccc1)NCC(O)c1ccc(O)c(C(N)=O)c1 (stereo not given)
inactive: [1] | [2] | [3] | [4] | [6] | [5] | [13] | [14]

CN1C(=O)CC(c2ccccc2)C1=O (stereo not given)
inactive: [1] | [2] | [3] | [12] | [6] | [5]

CC1CCc2cc(F)cc3c(=O)c(C(=O)O)cn1c23 (stereo not given)
inactive: [1] | [2] | [3] | [12] | [6] | [5]

COC(=O)[C@@H](N)CS
inactive: [1] | [2] | [3] | [12] | [6] | [5]

CCOC(=O)c1c[nH]c2cc(OCC(C)C)c(OCC(C)C)cc2c1=O
inactive: [1] | [2] | [3] | [12] | [6] | [5]

CCCCCCCCCCCCCCCCCCOCC(O)CO (stereo not given)
inactive: [1] | [2] | [3] | [12] | [6] | [5]

CO/N=C(\C(=O)N[C@@H]1C(=O)N2C(C(=O)O)=CCS[C@H]12)c1csc(N)n1
inactive: [1] | [2] | [3] | [12] | [6] | [5]

C=CCn1cc[n+](C)c1
inactive: [1] | [2] | [3] | [12] | [6] | [5]

CC(=O)N[C@@H](CC(C)C)C(=O)O
inactive: [1] | [2] | [3] | [12] | [6] | [5]

NCCO/C=C/[C@H](N)C(=O)O
inactive: [1] | [2] | [3] | [12] | [6] | [5]

CC1=C(/C=C/C(C)=C/C=C/C(C)=C/C=C/C=C(C)/C=C/C=C(C)/C=C/C2=C(C)CCCC2(C)C)C(C)(C)CCC1
inactive: [1] | [2] | [3] | [12] | [6] | [5]

C=C(C)C1CC=C(C)C(O)C1 (stereo not given)
inactive: [1] | [2] | [3] | [12] | [6] | [5]

OCCN1CCN(CCO)CC1
inactive: [1] | [2] | [3] | [12] | [6] | [5]

c1coc(Cn2cccc2)c1
inactive: [1] | [2] | [3] | [12] | [6] | [5]

CCCCCCCC
inactive: [1] | [2] | [3] | [12] | [6] | [5]

CN(C)CCn1nnnc1SCC1=C(C(=O)O)N2C(=O)[C@@H](NC(=O)Cc3csc(N)n3)[C@H]2SC1
inactive: [1] | [2] | [3] | [12] | [6] | [5]

CC(C)(C)OCC1CO1 (stereo not given)
inactive: [1] | [2] | [3] | [12] | [6] | [5]

CCC1OCC(COc2ccc(Oc3ccccc3)cc2)O1 (stereo not given)
inactive: [1] | [2] | [3] | [12] | [6] | [5]
